The structures appear in SMILES notation. Calls of active or inactive are those of the source. Where a call stands in place of a potency, no number is given. Unless noted, calls follow the shape of the dose curve; as a rule, active = well fitted curve in the direction sought with a large enough effect; inconclusive = small, poorly fitted or top-dose-only effect, or another doubt; inactive = no such curve, though single readings can be large; an effect the other way counts as inactive or inconclusive.

Pyruvate kinase (Leishmania mexicana), sequence (Q27686 2-499 E452W): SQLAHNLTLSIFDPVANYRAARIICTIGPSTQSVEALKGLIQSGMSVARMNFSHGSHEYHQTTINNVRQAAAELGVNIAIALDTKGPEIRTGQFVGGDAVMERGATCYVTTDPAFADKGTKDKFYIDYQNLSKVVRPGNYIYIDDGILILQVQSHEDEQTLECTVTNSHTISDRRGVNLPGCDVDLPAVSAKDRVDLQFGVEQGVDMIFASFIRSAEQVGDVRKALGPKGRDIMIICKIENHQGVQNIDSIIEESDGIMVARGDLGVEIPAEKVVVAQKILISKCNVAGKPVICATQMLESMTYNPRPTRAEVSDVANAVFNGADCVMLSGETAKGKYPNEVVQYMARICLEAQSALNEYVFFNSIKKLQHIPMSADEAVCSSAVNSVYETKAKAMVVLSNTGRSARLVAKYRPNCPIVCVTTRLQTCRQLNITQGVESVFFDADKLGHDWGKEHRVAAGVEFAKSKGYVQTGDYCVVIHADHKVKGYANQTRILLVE
Pyruvate kinase PKM (Homo sapiens), sequence (P14618 whole entry, looked up): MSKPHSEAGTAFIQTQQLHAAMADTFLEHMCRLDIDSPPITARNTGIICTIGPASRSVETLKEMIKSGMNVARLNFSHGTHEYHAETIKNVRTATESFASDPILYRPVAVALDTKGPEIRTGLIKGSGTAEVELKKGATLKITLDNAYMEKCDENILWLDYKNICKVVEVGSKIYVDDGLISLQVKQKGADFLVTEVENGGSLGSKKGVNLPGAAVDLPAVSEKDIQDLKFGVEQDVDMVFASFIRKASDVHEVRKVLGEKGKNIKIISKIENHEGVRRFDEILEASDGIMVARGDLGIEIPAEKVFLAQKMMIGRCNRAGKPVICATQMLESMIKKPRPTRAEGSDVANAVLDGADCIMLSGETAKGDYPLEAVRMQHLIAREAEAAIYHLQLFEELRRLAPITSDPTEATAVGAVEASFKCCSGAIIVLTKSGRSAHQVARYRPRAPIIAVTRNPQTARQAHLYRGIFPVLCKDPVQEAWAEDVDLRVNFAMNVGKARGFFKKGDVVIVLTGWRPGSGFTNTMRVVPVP
Alpha-galactosidase A (Homo sapiens), sequence (P06280 whole entry, looked up): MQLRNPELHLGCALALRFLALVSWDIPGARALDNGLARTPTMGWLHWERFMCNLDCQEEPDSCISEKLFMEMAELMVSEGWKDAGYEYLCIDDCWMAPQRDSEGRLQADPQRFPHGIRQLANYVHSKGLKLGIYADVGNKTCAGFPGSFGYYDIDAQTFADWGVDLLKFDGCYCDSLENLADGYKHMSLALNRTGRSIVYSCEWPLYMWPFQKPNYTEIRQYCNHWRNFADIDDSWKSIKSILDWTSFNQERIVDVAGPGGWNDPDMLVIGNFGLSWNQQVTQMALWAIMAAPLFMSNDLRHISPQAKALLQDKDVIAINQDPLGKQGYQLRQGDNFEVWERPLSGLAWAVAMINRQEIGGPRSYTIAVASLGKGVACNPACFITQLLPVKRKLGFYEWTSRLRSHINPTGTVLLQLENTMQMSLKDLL

One assay has as its target Pyruvate kinase (Leishmania mexicana) (UniProt Q27686). The assay is described as follows: qHTS Validation Assay for Inhibitors of Leishmania Mexicana Pyruvate Kinase (AID 945). The conditions noted are these: purified L. mexicana pyruvate kinase, enzyme activity, E451W mutant enzyme; series mostly up to 57.5 µM. In short, it runs like this:
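Luminescent ATP detection (PKLight) after a 1 h room-temperature reaction of 0.2 nM LmPYK E451W mutant with 0.5 mM PEP and 0.1 mM ADP at pH 7.2. Activity is normalized to DMSO-only control wells.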
(In general: Quantitative high-throughput screening tests each substance at several concentrations.)
On to `CSc1ccc2c(c1)N(CC[C@H]1CCCCN1C)c1ccccc1S2`, for which the Potency result was “inactive”.

As for `COC(=O)C1=C(C)NC(C)=C(C(=O)OCCN(C)Cc2ccccc2)[C@@H]1c1cccc([N+](=O)[O-])c1`, the Potency entry is “inactive”.

Regarding `N#C[C@@H](Cc1ccc(O)c(O)c1)C(=O)N1CCc2ccccc21`, the Potency result is “inactive”.

Take `Cc1c(C)c2c(c(C)c1O)CC[C@@](C)(CN1CCN(c3cc(N4CCCC4)nc(N4CCCC4)n3)CC1)O2`: the Potency entry was “inactive”.

The next assay concerns the target Pyruvate kinase PKM (Homo sapiens) (UniProt P14618). The assay is described as follows: qHTS Assay for Activators of Human Muscle Pyruvate Kinase (AID 954; active = well fitted curve in the direction sought with a large enough effect, not every such curve was filed as active). The conditions noted are these: purified human muscle pyruvate kinase, luciferase-coupled luminescence, 1 h; series mostly up to 57.5 µM. In short, it runs like this:
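Luminescence from a luciferase ATP-detection/stop reagent reported PKM2 activity. Reactions contained 0.1 nM purified human enzyme, 0.5 mM PEP, 0.1 mM ADP and 7 mM MgCl2 at pH 7.2, run 1 h at RT.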
On to `CSc1ccc2c(c1)N(CC[C@H]1CCCCN1C)c1ccccc1S2`, for which the outcome was inactive.

As for `COC(=O)C1=C(C)NC(C)=C(C(=O)OCCN(C)Cc2ccccc2)[C@@H]1c1cccc([N+](=O)[O-])c1`, the compound was called inactive.

As for `N#C[C@@H](Cc1ccc(O)c(O)c1)C(=O)N1CCc2ccccc21`, the result was inactive.

Consider `Cc1c(C)c2c(c(C)c1O)CC[C@@](C)(CN1CCN(c3cc(N4CCCC4)nc(N4CCCC4)n3)CC1)O2`, for which the result was inactive.

The target of the next assay is Alpha-galactosidase A (Homo sapiens) (UniProt P06280). The assay is described as follows: Counterscreen for Glucocerebrosidase Inhibitors: qHTS Assay for Human alpha-Galactosidase at pH 4.5 (AID 992). The conditions noted are these: purified enzyme, fluorogenic substrate; series mostly up to 76.9 µM. In short, it runs like this:
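Enzyme at 2 nM final was combined with compound (0.7 nM to 77 uM) and 80 uM 4-methylumbelliferyl alpha-D-galactopyranoside in 50 mM citric acid, 0.005% Tween-20, pH 4.5. After 20 min at room temperature, fluorescence was read (Ex 365/Em 440 nm); AC50 came from Hill fits.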
Background: The purpose of a counterscreen is to sort out artefacts and off-target activity.
As to `CSc1ccc2c(c1)N(CC[C@H]1CCCCN1C)c1ccccc1S2`, the call was inactive.

Regarding `COC(=O)C1=C(C)NC(C)=C(C(=O)OCCN(C)Cc2ccccc2)[C@@H]1c1cccc([N+](=O)[O-])c1`, the outcome was inactive.

With `N#C[C@@H](Cc1ccc(O)c(O)c1)C(=O)N1CCc2ccccc21`, the result was inactive.

As for `Cc1c(C)c2c(c(C)c1O)CC[C@@](C)(CN1CCN(c3cc(N4CCCC4)nc(N4CCCC4)n3)CC1)O2`, the compound was called inactive.

A further assay has as its target alpha-glucosidase (Oryza sativa, rice) (UniProt Q653V4). In words: Counterscreen for Glucocerebrosidase Inhibitors: qHTS Assay for Rice alpha-Glucosidase at pH 5.0 (AID 997). The following applies: rice alpha-glucosidase enzyme activity; series mostly up to 76.9 µM. In short, it runs like this:
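Rice alpha-glucosidase (4 nM final) with 400 uM 4-methylumbelliferyl-alpha-D-glucopyranoside in citrate buffer pH 5.0, 20 min at room temperature, stopped at pH 10; fluorescence 365/440 nm, compounds 0.7 nM–77 uM, AC50 from Hill fits.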
Consider `CSc1ccc2c(c1)N(CC[C@H]1CCCCN1C)c1ccccc1S2`, for which the compound was classed as inactive.

Take `COC(=O)C1=C(C)NC(C)=C(C(=O)OCCN(C)Cc2ccccc2)[C@@H]1c1cccc([N+](=O)[O-])c1`: the compound was called inactive.

Consider `N#C[C@@H](Cc1ccc(O)c(O)c1)C(=O)N1CCc2ccccc21`, for which the call was inactive.

On to `Cc1c(C)c2c(c(C)c1O)CC[C@@](C)(CN1CCN(c3cc(N4CCCC4)nc(N4CCCC4)n3)CC1)O2`, for which the outcome was inactive.

These data come from PubChem BioAssay (NCATS).
